# Structures can show the parent of a compound that is named as a salt.
# Test system: NCI-H1688
# Experiment: inhibition of cell viability relative to untreated control (fraction); higher = stronger growth inhibition, active = 0.5 or more
# Conditions: 30 µM; 24 h
# Description: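 Natural product library (TargetMol, 640 compounds) screened on NCI-H1688 SCLC cells at 30 µM for 24 h; viability by CCK-8 absorbance at 450 nm, normalised to untreated control and expressed as inhibition rate (fraction). Compounds with >50% reduction in viability were selected as hits.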
row,SMILES,inhibition of cell viability
1,C[C@]12CC[C@H](O)CC1=CC[C@@H]1[C@@H]2CC[C@]2(C)C(=O)CC[C@@H]12 [Dehydroepiandrosterone],0.0365 (inactive)
2,O=C1C[C@@H]2OCC=C3CN4CC[C@]56c7ccccc7N1[C@H]5[C@H]2[C@H]3C[C@H]46 [Strychnine],-0.0859 (inactive)
3,CC1=C(O)C(=O)C=C2C1=CC=C1[C@@]2(C)CC[C@@]2(C)[C@@H]3C[C@](C)(C(=O)O)CC[C@]3(C)CC[C@]12C [Celastrol],1 (active)
4,"CCC1(O)C(=O)OCc2c1cc1n(c2=O)Cc2cc3ccccc3nc2-1 (single isomer, unassigned; (+)) [(+)-Camptothecin]",0.979 (active)
5,CC[C@@]1([C@@H]2O[C@@H]([C@H]3O[C@@](O)(CO)[C@H](C)C[C@@H]3C)C[C@@H]2C)CC[C@H]([C@]2(C)CC[C@]3(C[C@H](O)[C@@H](C)[C@@H]([C@@H](C)[C@@H](OC)[C@H](C)C(=O)O)O3)O2)O1 [Monensin sodium salt],0.761 (active)
6,Cc1c([C@H](C)[C@@H]2NC[C@@H](C)C[C@H]2O)ccc2c1C[C@H]1[C@H]2CC=C2C[C@@H](O)CC[C@@]21C [Veratramine],0.262 (inactive)
7,CCN1C[C@]2(COC)[C@H](O)C[C@H](OC)[C@@]34[C@@H]5C[C@@]6(O)[C@H](OC(=O)c7ccccc7)[C@@H]5[C@@](OC(C)=O)([C@@H]([C@H](OC)[C@H]23)[C@@H]14)[C@@H](O)[C@@H]6OC [Aconitine],-0.116 (inactive)
8,CCCCCCCCC(=O)NCc1ccc(O)c(OC)c1 [Nonivamide],-0.0291 (inactive)
9,CC1=C2C(=O)[C@H]3[C@@H](CC=C4C[C@@H](O)CC[C@@]43C)[C@@H]2CC[C@]12O[C@@H]1C[C@H](C)CN[C@H]1[C@H]2C [Jervine],0.601 (active)
10,C/C=C(\C)C(=O)N[C@@H](c1ccccc1)[C@@H](O)C(=O)O[C@H]1C[C@@]2(O)[C@@H](OC(=O)c3ccccc3)[C@@H]3[C@]4(OC(C)=O)CO[C@@H]4C[C@H](O)[C@@]3(C)C(=O)[C@H](OC(C)=O)C(=C1C)C2(C)C [Cephalomannine],0.721 (active)
11,COc1cccc2c1cc([N+](=O)[O-])c1c(C(=O)O)cc3c(c12)OCO3 [Aristolochic Acid],0.49 (inactive)
12,COc1cccc(C=O)c1OC [o-Veratraldehyde],-0.267 (inactive)
13,CCC(=O)O[C@H]1CC[C@H]2[C@@H]3CCC4=CC(=O)CC[C@]4(C)[C@H]3CC[C@]12C [Testosterone propionate],-0.173 (inactive)
14,COc1cc2c(cc1OC)C13CCN4CC5=CCOC6CC(=O)N2C1C6C5CC43 (stereo not given) [Brucin],-0.145 (inactive)
15,C[C@@]12C(=O)OC(=O)[C@]1(C)[C@H]1CC[C@@H]2O1 [Cantharidin],0.983 (active)
16,C[C@]12CC[C@H]3[C@@H](CCC4=CC(=O)CC[C@@]43C)[C@@H]1CC[C@@H]2O [Testosterone],0.182 (inactive)
17,C[C@@H]1O[C@@H](O[C@H]2C[C@@H](O)[C@]3(CO)[C@H]4[C@H](O)C[C@]5(C)[C@@H](C6=CC(=O)OC6)CC[C@]5(O)[C@@H]4CC[C@]3(O)C2)[C@H](O)[C@H](O)[C@H]1O [Ouabain octahydrate],0.99 (active)
18,C=C[C@H]1CN2CC[C@H]1C[C@H]2[C@H](O)c1ccnc2ccccc12 [Cinchonidine],-0.042 (inactive)
19,CC(C)(C)[C@]1(O)CC2OC(=O)CC23C(=O)OC2OC(=O)[C@H](O)C231 (stereo not given in full) [Bilobalide],0.155 (inactive)
20,CC(=O)O[C@@]12CO[C@@H]1C[C@H](O)[C@@]1(C)C(=O)[C@H](O)C3=C(C)[C@@H](OC(=O)[C@H](O)[C@@H](NC(=O)c4ccccc4)c4ccccc4)C[C@@](O)([C@@H](OC(=O)c4ccccc4)[C@H]21)C3(C)C [Deacetyltaxol],0.667 (active)

row,SMILES,inhibition of cell viability
1,C=C[C@@H]1C2=CCOC(=O)C2=CO[C@H]1O[C@@H]1O[C@H](CO)[C@@H](O)[C@H](O)[C@H]1O [Gentiopicrin],-0.0346 (inactive)
2,CN1[C@@H]2CC[C@H]1C[C@@H](OC(=O)C(CO)c1ccccc1)C2 (stereo not given in full) [Atropine],-0.146 (inactive)
3,CCC1=CC2CN3CCc4c([nH]c5ccccc45)C(C(=O)OC)(C2)C13 (stereo not given) [Catharanthine sulfate],0.191 (inactive)
4,C[C@@H]1CC[C@H]2[C@@H](C)C(=O)O[C@@H]3O[C@@]4(C)CC[C@@H]1[C@]32OO4 [Artemisinin],0.118 (inactive)
5,O=C1C[C@@H]2OCC=C3CN4CC[C@]56c7ccccc7N1[C@H]5[C@H]2[C@H]3C[C@H]46 [Strychnine Sulfate],-0.193 (inactive)
6,COc1ccc2c(c1)[nH]c1c(C)nccc12 [Harmine],0.462 (inactive)
7,O=C(/C=C/c1ccccc1)OC[C@H]1O[C@@H](O[C@@H]2OC=C[C@H]3[C@H](O)[C@@H]4O[C@]4(CO)[C@@H]23)[C@H](O)[C@@H](O)[C@@H]1O [Picroside I],0.253 (inactive)
8,C[C@]12CC[C@H](O)C[C@H]1CC[C@@H]1[C@@H]2CC[C@]2(C)[C@@H](c3ccc(=O)oc3)CC[C@]12O [Bufalin],0.985 (active)
9,CC(=O)OCC1=C(C(=O)O)N2C(=O)[C@@H](N)[C@H]2SC1 [7-Aminocephalosporanic acid],0.00874 (inactive)
10,NCCc1ccccc1 [Phenethylamine],-0.183 (inactive)
11,CC(=O)O[C@H]1[C@H]2[C@@H](OC(=O)Cc3ccccc3)[C@@H](C)C[C@]2(OC(C)=O)C(=O)/C(C)=C/[C@@H]2[C@H](CC[C@@]13CO3)C2(C)C [Euphorbiasteroid],0.499 (inactive)
12,O=C1CCC[C@@H]2[C@H]3CCCN4CCC[C@@H](CN12)[C@@H]34 [(+)-Matrine],0.176 (inactive)
13,CN1CCc2cc3c(cc2C1O)OCO3 (stereo not given) [Hydrastinine hydrochloride],0.248 (inactive)
14,C[C@H]1O[C@H](O[C@H]2[C@H](O)[C@@H](O)[C@@H](O)[C@H](O)[C@@H]2O)[C@@H](N)C[C@@H]1NC(=N)C(=O)O [Kasugamycin hydrochloride],0.294 (inactive)
15,CC(=O)O[C@H]1C(=O)[C@@]2(C)[C@H]([C@H](OC(=O)c3ccccc3)[C@]3(O)C[C@H](O)C(C)=C1C3(C)C)[C@]1(OC(C)=O)CO[C@@H]1C[C@@H]2O [Baccatin III],0.535 (active)
16,COC1=C[C@@H]2[C@@H]3Cc4ccc(OC)c(O)c4[C@]2(CCN3C)CC1=O [Sinomenine hydrochloride],-0.0195 (inactive)
17,CN1[C@@H]2C[C@@H](OC(=O)[C@H](CO)c3ccccc3)C[C@H]1[C@@H]1O[C@@H]12 [Scopolamine HBr],-0.0423 (inactive)
18,C[C@]12CCC(=O)C=C1CC[C@@H]1[C@@H]2C(=O)C[C@]2(C)C(=O)CC[C@@H]12 [Adrenosterone],-0.0418 (inactive)
19,COc1ccc2c3c([nH]c2c1)C(C)=NCC3 [Harmaline],-0.11 (inactive)
20,CC[C@H](C)[C@H]1O[C@]2(C=C[C@@H]1C)C[C@@H]1C[C@@H](C/C=C(\C)[C@@H](O[C@H]3C[C@H](OC)[C@@H](O[C@H]4C[C@H](OC)[C@@H](O)[C@H](C)O4)[C@H](C)O3)[C@@H](C)/C=C/C=C3\CO[C@@H]4[C@H](O)C(C)=C[C@@H](C(=O)O1)[C@]34O)O2.CO[C@H]1C[C@H](O[C@H]2[C@H](C)O[C@@H](O[C@@H]3/C(C)=C/C[C@@H]4C[C@@H](C[C@]5(C=C[C@H](C)[C@@H](C(C)C)O5)O4)OC(=O)[C@@H]4C=C(C)[C@@H](O)[C@H]5OC/C(=C\C=C\[C@@H]3C)[C@]54O)C[C@@H]2OC)O[C@@H](C)[C@@H]1O [Abamectin],1.01 (active)
